Screening data (PubChem BioAssay)
The full list was thinned out, with hits kept by preference.
IkB sig inh – inhibitors of IkB signaling in ABC-DLBCL cells; ABC-DLBCL IkBa-CBG/CBR dual luciferase ratio, 4 h; response scale: scaled: untreated 0%, proteasome inhibitor 100%; Potency, µM (series often up to 57.1 µM), without a hit: at the highest dose IkBa stabilization activation; 110,000 tested, 0.04% active; AID 445; active = well fitted curve in the direction sought with a large enough effect in the signal ratio, not every such curve was filed as active; inconclusive = small, poorly fitted or top-dose-only effect, or a change in a side signal; the % refers to the signal ratio;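 also: potency is read from the fitted curve at half-maximal effect; the direction sought is a rising ratio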
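In this assay, an IκBα–CBG68 fusion accumulates when IKK-driven degradation is blocked; native CBR normalizes for cell number. OCI-Ly3 cells were treated 4 h with compound and doxycycline, then green and red light read after Chroma-Glo addition.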
HBB splicing – alters splicing of the hemoglobin beta chain | HBB splicing reporter cell assay, activation; EGFP reporter with mutant IVS2-654 intron; response scale: normalised to 500 nM splice-correcting PNA | Potency, µM (titrated, usually from 46.1 µM), for the others: at the highest dose activation, actives largely listed as activators | 65,000 tested, 0.06% active; also: potency is read from the fitted curve at half-maximal effect; 0% is about no effect
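Compounds were applied for 2 days to HeLa EGFP-654 cells, 500/well in Optimem with 2% FCS. The reporter's EGFP is disrupted by mis-splicing of beta-globin intron IVS2-654. Readout: summed well GFP fluorescence from 488 nm laser scanning; reference was 500 nM antisense […] 654 PNA.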
Peg3 imprint – genomic imprint erasure induction. mouse ES Peg3-LacZ reporter, beta-gal luminescence, 40 h. Potency, µM (doses to about 60.7 µM), without a hit: at the top dose activity change, positive = activation, usual class: activators. 110,000 tested, 0.02% active; also: potency is read from the fitted curve at half-maximal effect
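Each well holds 300 Peg3LacZ-Neo (maternal) female ES cells incubated 40 h at 37C, 5% CO2. LacZ is measured by BetaGlo luminescence, with AC50 and maximum efficacy derived from dose-response curves.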
Epigenetic mod – epigenetic modulators derepressing GFP locus in mouse cells; Potency, µM (titrated, usually from 46.1 µM), for inactives: at the top dose GFP derepression (activation); 68,000 tested, 0.09% active; mouse C127i GFP locus derepression, cytometry, 30 h; also: % of control where 0% means no effect
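Derepression screen: silenced CMV-GFP reporter in murine C127i cells, 30 h compound incubation at 37 C, washed cells imaged by laser-scanning cytometer to enumerate GFP-expressing objects of 20 to 120 um.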
CRE-bla Fsk – modulators of forskolin-stimulated CRE signaling in CHO cells; 71,000 tested, 2.5% active; AID 662; Potency, µM (doses to about 38.2 µM), for the others: top-dose activity change, negative = inhibition, actives largely listed as activators; CHO CRE-bla reporter (cAMP response element driving beta-lactamase), forskolin EC10, beta-lactamase ratio; active = well fitted activation curve with a large enough effect in the signal ratio, with a control signal flat, not every such curve was filed as active; inconclusive = small, poorly fitted or top-dose-only effect, or effect the other way, or a change in a side signal; the % refers to the signal ratio; also: potency is read from the fitted curve at half-maximal effect; % of control where 0% means no effect
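AC50 values, positive or negative, reflect shifts in EC10 NKH 477-induced CRE-bla reporter activity in CHO cells. Incubation lasted 3 h at 37 °C before CCF4 substrate (2 h, room temperature) and ratiometric 460/530 nm reading.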
An asterisk follows results filed as active; ? = inconclusive; . = no result given; [ ] = dose if it differs, or a comment. Unless noted, calls follow the shape of the dose curve; as a rule, active = well fitted curve in the direction sought with a large enough effect; inconclusive = small, poorly fitted or top-dose-only effect, or another doubt; inactive = no such curve, though single readings can be large; an effect the other way counts as inactive or inconclusive.

SMILES	IkB sig inh	HBB splicing	Peg3 imprint	Epigenetic mod	CRE-bla Fsk
COc1ccc2c(CNC3CCC(C)CC3)c(C(=O)O)n(Cc3ccc(F)cc3)c2c1 (centres undefined)	?	.	-10.8%[10.9 µM]	.	.
CCOc1ccc(C(=O)OCn2nnc3ccccc3c2=O)cc1OC	-2.6%	-3.0%	-6.4%	1.2%	?
Cc1cc(C)cc(C(=O)Nc2c3c(nn2-c2ccccc2C)CS(=O)(=O)C3)c1	?	.	-5.3%[10.9 µM]	.	.
Nn1c(COc2ccccc2)nnc1SC(F)F	-1.0%	-0.8%	3.98µM*	0.0%	-5.3%
CCCC(=O)Nc1nn(C)c2nc3cc(C)ccc3cc12	-0.7%	3.1%[0.369 µM]	-7.4%	2.2%	?
CCn1nc(NC(=O)c2ccncc2)c2cc3cccc(C)c3nc21	0.9%	2.7%[57.5 µM]	-9.2%	0.0%	5.01µM*
CSc1ccc(/C=N/n2nnnc2N)cc1	-0.3%	-0.1%	-35.3%	0.2%	-3.5%
CCN(CC)CCCNC(=O)CSc1nc(-c2ccc(OC)cc2)cc(C(F)(F)F)n1	-4.2%	.	-12.8%[10.9 µM]	.	.
C=CCn1c(SCc2ccc(Cl)cc2)nc2c1c(=O)[nH]c(=O)n2C	-0.2%	.	-6.6%	-1.9%	10µM*
CC(C)OCCCNC(=O)c1c(N)n(/N=C/c2ccccn2)c2nc3ccccc3nc12	3.0%	-0.6%[57.5 µM]	-5.2%	4.3%	2.51µM*
Cc1cc(NC(=O)CSc2ccc3nnc(-c4cccs4)n3n2)no1	2.9%	0.1%	-6.4%	.	10µM*
CCCn1c(C)nc2c(N3CCOCC3)nc(C)nc21	.	-1.1%	-1.4%	.	10µM*
Cc1c(Cl)ccc2sc(N3CCN(C(=O)C4CC4)CC3)nc12	-3.0%	.	8.8%[10.9 µM]	.	.
Cc1ccc(CSC2=Nc3ccccc3C3=NC(CCC(=O)NCCc4ccccc4)C(=O)N23)cc1 (centres undefined)	?	.	14.8%[10.9 µM]	.	.
CCC(=O)N1CCN(C(C)=O)C1c1ccccc1 (centres undefined)	-0.7%	.	0.3%	-1.3%	-1.2%
Cc1ccc2[nH]c(-c3ccccc3)cc(=O)c2c1	13.6%	-3.7%[0.0738 µM]	-70.8%	0.0%	1.58µM*
CCCCCCc1ccc(OCC(=O)O)cc1OCC(=O)O	2.3%	-0.8%[57.5 µM]	-2.2%	0.0%	-5.5%
CCn1nc(NC(=O)c2ccncc2)c2cc3ccccc3nc21	3.4%	3.2%[0.369 µM]	18.6%	-2.1%	6.31µM*
CCCCCc1c(O)c2ccccc2[nH]c1=O	1.0%	-0.4%[57.5 µM]	-1.3%	4.5%	-1.9%
COc1cc2c(cc1OC)C(COc1ccccc1OC)N(C(=O)COc1ccc(Cl)cc1)CC2 (centres undefined)	?	.	-13.2%[10.9 µM]	.	.
CCN1C(=O)c2ccccc2Sc2ccc(NC(=O)Nc3cccc([N+](=O)[O-])c3C)cc21	-1.0%	.	-13.3%[10.9 µM]	.	.
COc1cccc(-c2nn(C)c3sc(C(=O)N4CCOCC4)cc23)c1	-0.2%	-0.6%	-7.6%	10.3%	10µM*
CCn1nc(NC(=O)c2ccccn2)c2cc3cccc(C)c3nc21	1.1%	0.4%[57.5 µM]	-4.1%	0.0%	?
CC(C)n1c2ccccc2c2nc3ccccc3nc21	-1.9%	-1.0%	-22.0%	-3.2%	1.58µM*
COc1ccc(C(C)=O)cc1COC(=O)c1cnc(C)cn1	-3.5%	-2.8%	15.8µM*	-1.2%	4.6%
SMILES	IkB sig inh	HBB splicing	Peg3 imprint	Epigenetic mod	CRE-bla Fsk
CC(C)CCSc1nc2c(c(=O)[nH]c(=O)n2C)n1CCCc1ccccc1	1.6%	0.2%	-35.1%	.	3.16µM*
COc1ccc(C(=O)NC2(C(F)(F)F)C(=O)NC(C)=C2C#N)cc1 (centres undefined)	-0.6%	.	4.6%[10.9 µM]	.	.
CCOC(=O)Cc1nnc(NC(=O)CSc2nnc3c4ccccc4n(C(C)C)c3n2)s1	0.7%	-0.7%	-7.8%	2.3%	10µM*
COc1ccc(CCNc2oc(COc3ccccc3Cl)nc2C#N)cc1OC	?	0.0%	-24.1%	0.0%	?
COCCCn1c2nc3ccccc3nc2c2c(=O)n(-c3ccccc3OC)cnc21	-0.7%	-0.9%[57.5 µM]	0.2%	0.0%	3.98µM*
Cn1cnnc1SCC(=O)c1c[nH]c2ccccc12	-0.6%	0.3%[57.5 µM]	-67.7%	-0.7%	-3.6%
Cc1ccccc1-n1nc2c(c1NC(=O)c1cc3ccccc3oc1=O)CS(=O)C2 (centres undefined)	0.5%	-0.5%	-7.9%	1.8%	2.51µM*
CCOc1ccc(CNC(=O)c2cccc(NC(=O)N3CCSc4ncccc43)c2)cc1OC	?	.	6.6%[10.9 µM]	.	.
CCc1nc(N)c(C#N)c(-c2ccc(O)c(OC)c2)c1C	1.0%	0.4%[57.5 µM]	-3.5%	-1.0%	10µM*
O=C(c1cnc(N2CCCCC2)c2ccccc12)N1CCN(c2cccc(Cl)c2)CC1	?	.	-13.2%[10.9 µM]	.	.
Cc1nc(-c2ccc(C)c(S(=O)(=O)N3CCC(C(=O)NCc4ccc(F)cc4)CC3)c2)no1	-0.8%	.	-13.9%[10.9 µM]	.	.
Cc1cc(-c2ccco2)c(C#N)c2nc3ccccc3n12	-1.2%	-0.2%[57.5 µM]	-25.9%	?	7.94µM*
Cc1cc(C)nc(Sc2nc(C)nc3c2oc2ccccc23)n1	1.3%	6.5%[0.369 µM]	?	1.6%	1.7%
COc1cc(C(=O)OCn2nnc3ccccc3c2=O)cc(OC)c1OC	0.0%	-1.9%	-12.0%	2.1%	6.31µM*
CCOCCn1c(SCCCc2ccccc2)nc2c1c(=O)[nH]c(=O)n2C	-1.9%	.	-10.8%	-4.6%	3.6%
CCCN1Cc2cccc(C(=O)Nc3cc(OC)cc(OC)c3)c2C1=O	-1.0%	-0.3%	-8.0%	0.0%	6.31µM*
N#Cc1nc(-c2ccc(F)cc2)oc1NCc1cccc2c1OCO2	6.2%	-0.3%	-14.4%	-0.4%	10µM*
CN(C)c1ncnc2ccc(-c3cccc(NS(C)(=O)=O)c3)cc12	-2.0%[11.4 µM]	-0.2%	-3.2%	-2.9%[9.22 µM]	10µM*
Cc1c(-c2ccccc2)nc(N)c(C#N)c1-c1ccco1	-0.6%	4.0%[57.5 µM]	-2.3%	0.0%	10µM*
Cc1nn(-c2ccc3nnc(C)n3n2)c(C)c1CCC(=O)Nc1ccc(OC(F)(F)F)cc1	2.3%	.	8.3%[10.9 µM]	.	.
O=C(NCC(c1cccs1)S(=O)(=O)c1cccs1)c1c(F)cccc1F (centres undefined)	0.2%	.	-7.8%[10.9 µM]	.	.
CCNc1ncc2nc(C)c(=O)n(C[C@H]3CCCO3)c2n1	-0.1%[11.4 µM]	0.9%	?	-0.3%[9.22 µM]	10µM*
COc1cccc2oc(-c3ccccc3)cc(=O)c12	.	.	-93.3%	.	.
Cc1cc2oc3c(c(=O)c2cc1C)C(c1cccc(Br)c1)N(Cc1ccco1)C3=O (centres undefined)	7.3%	5.3%[0.369 µM]	-14.6%	2.2%	-4.0%
COc1ccccc1CNC(=O)CSc1ncc(S(=O)(=O)c2ccc(C)c(Cl)c2)c(=O)[nH]1	0.2%	.	11.7%[10.9 µM]	.	.
CN(CCNC(=O)c1cc2c(=O)n(C)c3ccccc3c2n1C)Cc1ccccc1	1.8%	-1.0%	-32.4%	.	?
CNc1oc(-c2cccc3ccccc23)nc1C#N	-1.9%	5.2%[1.84 µM]	-8.9%	2.6%	?
